Test results published in the supplement of paper PMC11732987, “Enantioselective OTUD7B fragment discovery through chemoproteomics screening and high-throughput optimisation” (Communications Chemistry, 2025).

Legend:
Assay in all cases: log2 ratio of Biotin-Ahx-Ub-VS probe labelling (fragment/DMSO); higher = less target engagement (more negative = stronger competition), active = hit call of the paper (q ≤ 0.05, log2 ratio ≤ -1)
Details in all cases: compound concentration: 200 uM; treatment time: 3 h
OTUD6B = biological target: T1, OTUD6B (UniProt Q8N6M0)
T1 sequence (whole entry): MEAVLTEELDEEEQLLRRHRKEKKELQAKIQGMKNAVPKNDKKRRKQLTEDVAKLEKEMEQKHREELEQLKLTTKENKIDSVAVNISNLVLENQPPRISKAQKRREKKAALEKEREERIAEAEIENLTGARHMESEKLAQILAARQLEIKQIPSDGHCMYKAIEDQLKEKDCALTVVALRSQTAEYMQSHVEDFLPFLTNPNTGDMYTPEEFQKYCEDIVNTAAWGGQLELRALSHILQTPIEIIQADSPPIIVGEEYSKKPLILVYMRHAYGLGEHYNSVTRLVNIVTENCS
How it was run: (§1)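 Using Biotin-Ahx-Ub-VS at 0.5 µM final for 1 h, DUBs were labelled in HEK293T lysate (495 µg per sample) that had first been treated in triplicate with fragment at 200 µM or vehicle for 3 h. NeutrAvidin enrichment, LysC and trypsin digestion and diaPASEF LC-MS/MS followed. Spectronaut label-free quantities were global-median-normalised. Values are average log2 fragment/vehicle ratios by unpaired t-test, using proteins with ≥2 unique peptides.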

OTUD7B = biological target: T2, OTUD7B (UniProt Q6GQQ9)
T2 sequence (whole entry): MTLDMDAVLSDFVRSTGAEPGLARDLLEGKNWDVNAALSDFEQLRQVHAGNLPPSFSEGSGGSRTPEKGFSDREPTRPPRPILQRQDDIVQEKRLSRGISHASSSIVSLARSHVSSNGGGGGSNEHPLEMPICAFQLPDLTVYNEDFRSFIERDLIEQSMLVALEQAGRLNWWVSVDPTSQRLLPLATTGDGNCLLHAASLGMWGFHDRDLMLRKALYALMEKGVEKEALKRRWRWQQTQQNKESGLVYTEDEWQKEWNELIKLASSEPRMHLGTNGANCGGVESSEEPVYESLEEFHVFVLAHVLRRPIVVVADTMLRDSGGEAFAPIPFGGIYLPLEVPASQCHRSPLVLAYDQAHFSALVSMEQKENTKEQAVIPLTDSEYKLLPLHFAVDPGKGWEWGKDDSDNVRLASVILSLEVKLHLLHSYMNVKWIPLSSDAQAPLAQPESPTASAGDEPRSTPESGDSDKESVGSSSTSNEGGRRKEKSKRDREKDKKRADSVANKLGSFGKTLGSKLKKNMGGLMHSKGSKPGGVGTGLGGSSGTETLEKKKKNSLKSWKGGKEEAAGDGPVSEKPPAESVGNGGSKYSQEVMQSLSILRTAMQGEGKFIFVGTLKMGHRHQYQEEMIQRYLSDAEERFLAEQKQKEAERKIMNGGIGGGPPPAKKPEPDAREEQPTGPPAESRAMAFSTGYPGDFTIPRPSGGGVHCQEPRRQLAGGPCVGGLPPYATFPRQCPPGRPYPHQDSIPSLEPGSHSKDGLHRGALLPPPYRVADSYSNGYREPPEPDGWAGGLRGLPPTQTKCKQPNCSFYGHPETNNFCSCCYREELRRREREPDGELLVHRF
How it was run: as §1

PRPF8 = PRPF8 (UniProt Q6P2Q9)
How it was run: as §1

PSMD7 = biological target: T3, PSMD7 (UniProt P51665)
T3 sequence (whole entry): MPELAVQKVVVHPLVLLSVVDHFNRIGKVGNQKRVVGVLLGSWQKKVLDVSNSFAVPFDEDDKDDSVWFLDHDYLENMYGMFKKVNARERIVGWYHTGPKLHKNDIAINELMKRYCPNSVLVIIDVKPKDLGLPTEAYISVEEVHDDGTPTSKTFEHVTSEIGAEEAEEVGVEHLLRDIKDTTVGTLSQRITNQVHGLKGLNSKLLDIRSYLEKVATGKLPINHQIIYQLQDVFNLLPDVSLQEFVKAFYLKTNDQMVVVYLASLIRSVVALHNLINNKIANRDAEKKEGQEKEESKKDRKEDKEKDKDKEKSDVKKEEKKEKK
How it was run: as §1

UCHL1 = UCHL1 (UniProt P09936)
UCHL1, sequence (P09936 whole entry, looked up): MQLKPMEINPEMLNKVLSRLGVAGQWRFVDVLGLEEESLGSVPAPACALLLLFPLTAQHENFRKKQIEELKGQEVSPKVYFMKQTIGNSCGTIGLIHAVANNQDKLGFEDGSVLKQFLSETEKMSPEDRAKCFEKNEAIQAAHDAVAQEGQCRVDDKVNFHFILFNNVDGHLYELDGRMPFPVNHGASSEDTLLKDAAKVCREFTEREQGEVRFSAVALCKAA
How it was run: as §1

UCHL3 = biological target: T4, UCHL3 (UniProt P15374)
T4 sequence (whole entry): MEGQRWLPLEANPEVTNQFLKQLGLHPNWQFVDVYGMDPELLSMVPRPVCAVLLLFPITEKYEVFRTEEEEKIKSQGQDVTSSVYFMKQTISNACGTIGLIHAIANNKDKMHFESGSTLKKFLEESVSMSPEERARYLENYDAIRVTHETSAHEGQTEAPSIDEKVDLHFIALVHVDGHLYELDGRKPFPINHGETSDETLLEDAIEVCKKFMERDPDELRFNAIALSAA
How it was run: as §1

UCHL5 = biological target: T5, UCHL5 (UniProt Q9Y5K5)
T5 sequence (whole entry): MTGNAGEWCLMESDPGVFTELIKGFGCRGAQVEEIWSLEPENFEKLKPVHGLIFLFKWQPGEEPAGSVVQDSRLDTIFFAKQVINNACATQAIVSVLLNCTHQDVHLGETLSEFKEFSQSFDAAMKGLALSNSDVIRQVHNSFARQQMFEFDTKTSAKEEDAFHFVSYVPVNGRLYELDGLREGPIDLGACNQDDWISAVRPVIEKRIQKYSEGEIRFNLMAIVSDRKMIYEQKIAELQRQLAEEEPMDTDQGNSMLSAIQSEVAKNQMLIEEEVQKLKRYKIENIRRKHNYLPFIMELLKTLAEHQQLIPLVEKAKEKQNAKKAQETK
How it was run: as §1

USP10 = USP10 (UniProt Q14694)
USP10, sequence (Q14694 whole entry): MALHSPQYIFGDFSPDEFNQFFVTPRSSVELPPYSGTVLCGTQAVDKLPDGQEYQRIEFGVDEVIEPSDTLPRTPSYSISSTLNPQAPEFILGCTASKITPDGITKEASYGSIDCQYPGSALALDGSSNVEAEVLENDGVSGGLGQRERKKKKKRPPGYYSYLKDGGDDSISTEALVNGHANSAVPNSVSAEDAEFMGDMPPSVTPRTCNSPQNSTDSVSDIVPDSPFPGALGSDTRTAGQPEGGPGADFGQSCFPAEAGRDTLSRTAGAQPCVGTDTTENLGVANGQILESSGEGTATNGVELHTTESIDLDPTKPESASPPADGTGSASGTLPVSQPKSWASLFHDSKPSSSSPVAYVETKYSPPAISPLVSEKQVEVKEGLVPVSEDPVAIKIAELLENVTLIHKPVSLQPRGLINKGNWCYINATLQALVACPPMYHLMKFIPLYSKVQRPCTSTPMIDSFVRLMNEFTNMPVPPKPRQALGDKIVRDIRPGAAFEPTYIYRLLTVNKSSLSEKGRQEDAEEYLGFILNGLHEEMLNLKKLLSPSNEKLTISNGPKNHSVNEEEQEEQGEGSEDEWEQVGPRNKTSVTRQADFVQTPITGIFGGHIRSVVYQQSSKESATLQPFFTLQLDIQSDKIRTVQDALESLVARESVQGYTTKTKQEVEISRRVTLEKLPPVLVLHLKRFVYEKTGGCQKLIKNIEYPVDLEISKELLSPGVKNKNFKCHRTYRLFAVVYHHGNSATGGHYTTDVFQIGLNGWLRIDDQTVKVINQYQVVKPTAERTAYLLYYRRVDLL
How it was run: as §1

USP15 = biological target: T6, USP15 (UniProt Q9Y4E8)
T6 sequence (whole entry): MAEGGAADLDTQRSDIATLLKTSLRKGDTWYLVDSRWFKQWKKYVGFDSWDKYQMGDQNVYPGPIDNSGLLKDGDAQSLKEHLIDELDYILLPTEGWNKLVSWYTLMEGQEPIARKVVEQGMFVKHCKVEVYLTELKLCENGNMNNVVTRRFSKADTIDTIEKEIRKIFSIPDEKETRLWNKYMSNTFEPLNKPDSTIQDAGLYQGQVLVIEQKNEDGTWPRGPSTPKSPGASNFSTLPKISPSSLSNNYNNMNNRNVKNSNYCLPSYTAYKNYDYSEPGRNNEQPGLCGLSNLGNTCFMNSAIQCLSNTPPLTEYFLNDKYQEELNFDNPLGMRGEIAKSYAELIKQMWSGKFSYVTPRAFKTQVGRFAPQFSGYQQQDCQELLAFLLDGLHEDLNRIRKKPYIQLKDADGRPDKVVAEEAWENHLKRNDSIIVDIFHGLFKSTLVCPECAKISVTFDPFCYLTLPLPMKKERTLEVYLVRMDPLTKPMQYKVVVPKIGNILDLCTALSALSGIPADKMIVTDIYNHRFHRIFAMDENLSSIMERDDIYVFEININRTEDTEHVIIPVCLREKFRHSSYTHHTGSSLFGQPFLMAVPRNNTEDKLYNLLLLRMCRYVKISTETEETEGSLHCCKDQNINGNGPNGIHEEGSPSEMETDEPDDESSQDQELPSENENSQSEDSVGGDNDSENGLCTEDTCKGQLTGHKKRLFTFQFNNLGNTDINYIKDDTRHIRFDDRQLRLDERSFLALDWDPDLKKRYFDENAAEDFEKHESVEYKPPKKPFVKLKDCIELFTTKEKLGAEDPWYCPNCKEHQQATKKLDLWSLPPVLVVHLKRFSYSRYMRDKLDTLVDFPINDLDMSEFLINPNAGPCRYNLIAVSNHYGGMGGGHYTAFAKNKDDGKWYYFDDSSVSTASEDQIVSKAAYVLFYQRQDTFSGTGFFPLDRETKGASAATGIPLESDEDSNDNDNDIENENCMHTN
How it was run: as §1

USP16 = USP16 (UniProt Q9Y5T5)
USP16, sequence (Q9Y5T5 whole entry, looked up): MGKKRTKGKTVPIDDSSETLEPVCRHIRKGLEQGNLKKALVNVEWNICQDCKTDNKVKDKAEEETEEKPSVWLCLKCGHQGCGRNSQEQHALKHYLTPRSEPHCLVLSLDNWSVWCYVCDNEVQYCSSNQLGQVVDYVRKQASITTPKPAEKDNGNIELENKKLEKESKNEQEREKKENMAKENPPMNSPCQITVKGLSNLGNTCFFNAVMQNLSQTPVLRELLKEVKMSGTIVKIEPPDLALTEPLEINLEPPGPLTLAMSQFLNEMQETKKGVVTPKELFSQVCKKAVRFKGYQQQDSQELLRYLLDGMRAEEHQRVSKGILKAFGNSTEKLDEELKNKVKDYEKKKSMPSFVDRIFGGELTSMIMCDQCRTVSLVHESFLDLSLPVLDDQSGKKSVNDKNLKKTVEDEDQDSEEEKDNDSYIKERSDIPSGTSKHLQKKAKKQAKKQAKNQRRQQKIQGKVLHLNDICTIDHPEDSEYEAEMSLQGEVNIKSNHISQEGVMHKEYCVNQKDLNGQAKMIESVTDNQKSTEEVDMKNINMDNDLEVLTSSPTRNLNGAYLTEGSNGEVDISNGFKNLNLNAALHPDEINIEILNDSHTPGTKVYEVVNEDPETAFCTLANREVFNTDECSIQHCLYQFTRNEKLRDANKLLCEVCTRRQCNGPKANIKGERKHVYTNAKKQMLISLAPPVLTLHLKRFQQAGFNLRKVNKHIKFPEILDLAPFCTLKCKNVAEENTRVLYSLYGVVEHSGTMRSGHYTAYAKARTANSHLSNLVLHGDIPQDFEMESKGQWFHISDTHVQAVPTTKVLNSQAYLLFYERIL
How it was run: as §1

Measured: log2 ratio of Biotin-Ahx-Ub-VS probe labelling

Cc1cc(CC(C)NC(=O)CCl)n[nH]1 (stereo not given)
inactive: OTUD6B -0.0562 | OTUD7B -0.54 | PRPF8 -0.109 | PSMD7 -0.276 | UCHL1 -0.533 | UCHL3 -0.222 | UCHL5 -0.292 | USP10 -0.0255 | USP15 -0.325 | USP16 0.186
